# Source: PubChem BioAssay (Tox21)
# Records with an inconclusive call do not appear. Where a call stands in place of a potency, no number is given. A number with no mark means an inactive call. Active and inactive are the calls of the source. The call rests on the fitted dose curve; in most records, active means well fitted cell-killing curve with a large enough effect in the repeat runs; inconclusive means weak or mixed curves, or effect the other way; inactive means flat fitted curve, though single readings scatter. Where a SMILES comes first, the peptide text is derived from it. [ ]: non-standard residue; d: D form. pGlu = O=C1CC[C@@H](C(=O)O)N1
# Assay: qHTS RealTime-Glo MT Cell Viability Assay in HEK293 cells - 32 hour (AID 1224868); further: nearly all actives have a fitted effect of over 50% in size; on activity change, negative = cytotoxic: top concentration of the series differs between compounds
# Conditions: RealTime-Glo luminescence; series mostly up to 76.8 µM
# Description: National Center for Advancing Translational Sciences [NCATS]
# NIH Chemical Genomics Center [NCGC]
# U.S. Environmental Protection Agency [EPA]
# National Institutes of Environmental Health Sciences [NIEHS]
# National Toxicology Program [NTP]
# U.S. Food and Drug Administration [FDA]
# Measure of cell viability is critical in the cell-base assay. Analysis of cell viability is necessary for the characterization of cell responses to cytotoxic drugs and environmental stress. A RealTime-Glo MT Cell Viability Assay to monitor cell viability in real time of continues cell culture during 40 hours of compound treatment was used to screen Tox21 10K library compounds in Hek293 cells. The RealTime-Glo MT Cell Viability Assay is a nonlytic, homogeneous, bioluminescent method to measure cell viability in real time using a simple, plate-based method. The assay involves adding NanoLuc luciferase and a cell-permeant prosubstrate to cells in culture. Viable cells reduce the proprietary prosubstrate to generate a substrate for NanoLuc luciferase. This substrate diffuses from cells into the surrounding culture medium, where it is rapidly used by the NanoLuc Enzyme to produce a luminescent signal. The signal correlates with the number of viable cells, making the assay well suited for cytotoxicity studies.
# Tox21 Assay Protocol Summary:
# The mixture of Hek293 cell suspension and reagents were dispensed at 600cells/6 ul/well in 1536-well tissue culture treated black solid bottom plates using a Multidrop dispenser. After the assay plates were incubated at a 37 C/5% CO2 incubator for 5 hours, 23 nL of compounds dissolved in DMSO, positive and negative controls was transferred to the assay plate by a pintool work station. The plates were incubated at 37 C for 40 hours. The luminescence intensity were measured at 0h, 8h, 16h, 24h, 32h and 40h time points using ViewLux plate reader during compound treatment.
# Potency means the concentration at half of the fitted maximal effect.
Structure (SMILES),Potency,"activity change, negative = cytotoxic"
C=C(C)C(=O)OCC(O)CO (stereo not given),inactive,–
Cc1coc2ccccc2c1=O,inactive,–
COc1cc(C)nc(-n2nc(C)cc2OC)n1,inactive,–
CC1CCC(CO)CC1 (stereo not given),inactive,–
CC(=O)c1ccc2ccccc2c1,inactive,–
CC(C)C(=O)OC(=O)C(C)C,inactive,–
N[C@@H](CCC(=O)O)C(=O)O,inactive,–
CCO[Si](OCC)(OCC)c1ccccc1,inactive,–
CCOCC(C)O (stereo not given),inactive,–
CCNC(=O)[C@@H]1CCCN1C(=O)[C@H](CCCN=C(N)N)NC(=O)[C@H](CC(C)C)NC(=O)CNC(=O)[C@H](Cc1ccc(O)cc1)NC(=O)[C@H](CO)NC(=O)[C@H](Cc1c[nH]c2ccccc12)NC(=O)[C@H](Cc1cnc[nH]1)NC(=O)[C@@H]1CCC(=O)N1 ([pGlu]HWSYGLRP-NHEt),inactive,–
CC(COc1ccccc1)NN (stereo not given),inactive,–
NC(=O)Cc1cccc2ccccc12,inactive,–
CC[N+](CC)(CC(=O)Nc1c(C)cccc1C)Cc1ccccc1 (tested in a mixture with another compound),inactive,–
O=C(O)CNC(=O)c1ccc(CO)o1,inactive,–
CN(C)C(=O)Oc1ccc[n+](C)c1,inactive,–
C=C(C)C(=O)OCC1CCCO1 (stereo not given),inactive,–
C=CCCCCCCCCC(=O)OCC,inactive,–
FB(F)F,inactive,–
C=COCC1CCC(COC=C)CC1 (stereo not given),inactive,–
CC(C)C[C@@H](N)C(=O)O,–,5.13% [at 15.8 µM]

Structure (SMILES),Potency,"activity change, negative = cytotoxic"
CCCCN(CCC(=O)OCC)C(C)=O,inactive,–
O=Cc1cccc(Br)c1,inactive,–
CC1(C)OC[C@@H](COC(=O)CCc2ccc(OC[C@@H](O)CNCCNC(=O)N3CCOCC3)cc2)O1,inactive,–
CCCOC(=O)CC,inactive,–
Cc1nc2ccc(CN(C)c3ccc(C(=O)N[C@@H](CCC(=O)O)C(=O)O)s3)cc2c(=O)[nH]1,inactive,–
c1ccc(CCc2ccccc2)cc1,inactive,–
CC1(C)[C@@H]2CC[C@@]1(C)[C@H](O)C2,inactive,–
O=S(=O)(O)c1cc(O)c(O)c(S(=O)(=O)O)c1,inactive,–
CO/N=C(\C(=O)N[C@@H]1C(=O)N2C(C(=O)O)=C(CSc3nc(=O)c(O)nn3C)CS[C@H]12)c1csc(N)n1,inactive,–
CC1=NN(c2cccc(S(=O)(=O)O)c2)C(=O)C1,inactive,–
O=C(c1ccccc1)C1(O)CCCCC1,inactive,–
Clc1cc(Cl)c(Cl)nc1Cl,inactive,–
CC/C=C\CCOC(C)OCC (stereo not given),inactive,–
CC(CO)(CO)[N+](=O)[O-],inactive,–
CCC(C(=O)NC(=O)NC(C)=O)c1ccccc1 (stereo not given),inactive,–
C=CCCC(=O)O,inactive,–
CCN(C=O)CC,inactive,–
CN(C)C(=O)Oc1cccc([N+](C)(C)C)c1,inactive,–
CC[N+](C)(CC)CCOC(=O)C1c2ccccc2Oc2ccccc21,inactive,–
Nc1ccn([C@@H]2O[C@H](CO)[C@@H](O)C2(F)F)c(=O)n1,1.07 µM (active),–
